Assay results as given in PubChem BioAssay (EPA / NIEHS).
Results filed as inconclusive are left out. The source holds several records for some structures; these can differ, active in one and inactive in another. Active and inactive are the calls of the source. Rule for the calls, unless noted: active = hit-call score of the fitted dose curve at least 0.9, where 1 is the maximum; inactive = score below 0.9.

Tests used:
[1] = BSK_BT_PBMCCytotoxicity: PBMC Cytotoxicity Assessment in the BioMAP Diversity Plus: BT Assay (AID 2284225); details: primary human B cells with PBMC;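 note: PBMC viability measured by Alamar Blue dye reduction fluorescence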
Summary of the method: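 75,000 cells/well; cpd 1 h → SEB + TSST-1 (20 ng/mL final each) → 90 h → Alamar Blue 6 h → fluor. 546/580 nm. DMSO = neg. control/baseline.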

[2] = read-out: Secreted IgG (sIgG), gene 3500; test: BSK_BT_sIgG: BioMAP Diversity Plus: BT Assay for Secreted IgG (sIgG) Biomarker Activity (AID 2284226); details: primary human B cells with PBMC
Summary of the method: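 Secreted IgG from a human primary B cell–PBMC co-culture was measured by ELISA 24 hours after dosing, with DMSO defining baseline activity.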

[3] = BSK_BT_Bcell_Proliferation: Viability Assessment in the BioMAP Diversity Plus: BT Assay for B cell Proliferation (AID 2284227); details: primary human B cells with PBMC
Summary of the method: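 Read-out is absorbance at 560 nm from sulforhodamine B staining of total protein, reflecting relative cell numbers in a human B cell and PBMC co-culture after 72 h of chemical exposure. Values were referenced to DMSO.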

[4] = read-out: Interleukin 6 (IL6), IL6 (gene 3569); test: BSK_BT_xIL6: BioMAP Diversity Plus: BT Assay for Interleukin 6 (IL6) Biomarker Activity (AID 2284228); details: primary human B cells with PBMC
Summary of the method: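 Secreted IL-6 in the primary human B cell plus PBMC system, measured by Luminex at 24 h post-chemical, DMSO as baseline. Alamar Blue viability: 75,000 cells/well, chemical 1 h before SEB/TSST-1 (20 ng/mL each), 90 h, then 6 h dye.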

[5] = read-out: Interleukin 17A (IL17A), IL17A (gene 3605); test: BSK_BT_xIL17A: BioMAP Diversity Plus: BT Assay for Interleukin 17A (IL17A) Biomarker Activity (AID 2284229); details: primary human B cells with PBMC
Summary of the method: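 Luminex xMAP quantification of secreted IL-17A after 24 h chemical exposure of a primary human B cell/PBMC co-culture. Signal increases fitted relative to DMSO negative control.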

[6] = read-out: Tumor necrosis factor (Homo sapiens) (UniProt P01375); test: BSK_BT_xTNFa: BioMAP Diversity Plus: BT Assay for Tumor necrosis factor alpha (TNF-alpha) Biomarker Activity (AID 2284230); details: primary human B cells with PBMC
Summary of the method: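 Human primary co-culture of B cells and peripheral blood mononuclear cells; TNF-alpha in supernatant, 24 h post-dose, Luminex multiplex; DMSO = baseline.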

[7] = read-out: Collagen I, COL1A1 (gene 1277); test: BSK_MyoF_CollagenI: BioMAP Diversity Plus: MyoF Assay for Collagen I Biomarker Activity (AID 2284238); details: primary human lung fibroblasts
Summary of the method: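 Collagen I levels measured by ELISA on human lung fibroblast cultures 24 h post-dosing, with curve fitting in the positive direction relative to DMSO; SRB staining of parallel wells marked cytotoxicity.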

[8] = read-out: Collagen III, COL3A1 (gene 1281); test: BSK_MyoF_CollagenIII: BioMAP Diversity Plus: MyoF Assay for Collagen III Biomarker Activity (AID 2284239); details: primary human lung fibroblasts
Summary of the method: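 Collagen III biomarker quantified by ELISA in human lung fibroblast cultures 24 h after dosing. Activity fitted in the positive direction against DMSO as baseline.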

[9] = read-out: Interleukin 17F (IL17F), IL17F (gene 112744); test: BSK_BT_xIL17F: BioMAP Diversity Plus: BT Assay for Interleukin 17F (IL17F) Biomarker Activity (AID 2284243); details: primary human B cells with PBMC
Summary of the method: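 Human B cells co-cultured with PBMC; secreted IL-17F quantified by LumineX xMAP 24 hours after chemical dosing. Activity fitted in the positive direction against DMSO negative control as baseline.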

[10] = read-out: Actin alpha 1 (ACTA1), ACTA1 (gene 58); test: BSK_MyoF_ACTA1: BioMAP Diversity Plus: MyoF Assay for Actin alpha 1 (ACTA1) Biomarker Activity (AID 2284244); details: primary human lung fibroblasts
Summary of the method: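 Measured by ELISA: alpha-smooth muscle actin in human primary lung fibroblasts 24 h after dosing, with DMSO as baseline and upward signal change as the fitted direction.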

[11] = read-out: Interleukin 2 (IL2), IL2 (gene 3558); test: BSK_BT_xIL2: BioMAP Diversity Plus: BT Assay for Interleukin 2 (IL2) Biomarker Activity (AID 2284245); details: primary human B cells with PBMC
Summary of the method: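 Secreted interleukin-2 from human B cell/PBMC co-cultures, measured 24 h post-dosing by Luminex multiplex immunoassay. Upward-direction curve fitting against DMSO baseline.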

[12] = TAMU_PeakParms_SingleDonor1434_QT: Texas A&M University (TAMU) 1.5-hr Human Induced Pluripotent Stem Cell (iPSC)-derived Cardiomyocytes Calcium (Ca+2) Flux Assay for Cardiotoxicity: QT (decay-rise ratio) (AID 2284235; active = hit-call score of the fitted dose curve at least 0.9, where 1 is the maximum)
Summary of the method: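 iPSC-derived cardiomyocytes (single donor 1434) dosed at 0.2, 1, 10, 100 uM final in 0.5% DMSO, 90 min at 37C. Ca2+ flux fluorescence decay/rise ratio; EC05 (5% increase versus DMSO) as POD, excluding beat-arrest and severe-notch data.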

[13] = TAMU_HCS_1.5hr_SingleDonor1434_Cytotoxicity: Cytotoxicity Assessment using High-content Screening (HCS) Fluorescent Imaging for the Texas A&M University (TAMU) 1.5-hr Human Induced Pluripotent Stem Cell (iPSC)-derived Cardiotoxicity Assay (AID 2284234; active = hit-call score of the fitted dose curve at least 0.9, where 1 is the maximum)
Summary of the method: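 Human iPSC-derived cardiomyocytes dosed at 0.2, 1, 10, 100 uM final (0.5% DMSO) for 90 min at 37 C. Hoechst 33342-stained nuclei counted by 10x high-content imaging; POD is EC10, a 10% drop in total cell count versus DMSO.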

[14] = CCTE_Mundy_HCI_Cortical_NOG_NeuronCount: CCTE's Neurite Outgrowth Assay in rat cortical cells for Neuron Count, Mundy Lab (AID 2284236; active = hit-call score of the fitted dose curve at least 0.9, where 1 is the maximum;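 note: neurons counted by imaging betaIII-tubulin and Hoechst stained cortical cells; cells exposed to compound for about 48 hours before fixation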)
Summary of the method: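 Read-out: neuron number by high-content imaging of betaIII-tubulin (Alexa Fluor-488) and Hoechst-labelled rat primary cortical cells.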

[15] = CCTE_Mundy_HCI_Cortical_NOG_BPCount: CCTE's Neurite Outgrowth Assay in rat cortical cells for Branch Point Count, Mundy Lab (AID 2284237)
Summary of the method: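 Measured 50.33 h after dosing, this morphology endpoint uses rat primary cortical cultures labelled for betaIII-tubulin. Branch points are quantified by high-content imaging, with DMSO as negative control and baseline.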

[16] = CCTE_Mundy_HCI_hNP1_Casp3_7: CCTE's Caspase-Glo 3/7 Assay in human neuroprogenitor cells for Apoptosis, Mundy Lab (AID 2284240)
Summary of the method: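 Luminescent caspase-3/7 readout, 26.5 h post-dose, in human neural progenitor cells from WA09 embryonic stem cells. Cells grew 40–44 h at 37 °C, 5% CO2 before chemical addition. Activity analysed as signal increase over DMSO baseline.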

[17] = CCTE_Mundy_HCI_hNP1_CellTiter: CCTE's Cell Titer-Glo 2 Assay in human neuroprogenitor cells for Viability, Mundy Lab (AID 2284241; active = hit-call score of the fitted dose curve at least 0.9, where 1 is the maximum)
Summary of the method: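 Viability read as luminescent ATP content (CellTiter-Glo, 30 min room temperature) twenty-four hours after dosing, relative to DMSO. Cells: WA09-derived hNP1 neuroprogenitors on poly-L-ornithine/laminin, plated 40 to 44 hours before chemical.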

[18] = CCTE_Mundy_HCI_Cortical_Synap_Neur_Matur_NeuronCount: CCTE's Synaptogenesis and Neurite Maturation Assay in rat cortical cells for Neuron Count, Mundy Lab (AID 2284242; active = hit-call score of the fitted dose curve at least 0.9, where 1 is the maximum)
Summary of the method: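 Imaging-based neuron count in rat cortical cultures after chemical exposure from DIV 7 to DIV 12, with AraC added at DIV 5. Activity is fitted relative to DMSO.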

Measured: AC50

Sequence of Tumor necrosis factor (Homo sapiens) (P01375 whole entry, looked up): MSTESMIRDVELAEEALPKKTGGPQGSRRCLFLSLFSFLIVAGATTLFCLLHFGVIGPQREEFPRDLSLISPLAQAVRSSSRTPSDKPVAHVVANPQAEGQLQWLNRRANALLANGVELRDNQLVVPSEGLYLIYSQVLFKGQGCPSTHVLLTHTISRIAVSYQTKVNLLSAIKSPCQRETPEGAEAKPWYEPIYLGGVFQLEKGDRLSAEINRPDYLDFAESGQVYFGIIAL

O=C(O)C(F)(F)C(F)(F)C(=O)O
inactive: [1] | [2] | [3] | [4] | [5] | [6] | [7] | [8] | [9] | [10] | [11]
active: [6] 0.222 µM

CCOP(=S)(S)OCC
active: [2] 4.15 µM
not listed: [12] | [13] | [14] | [15] | [16] | [17] | [18]
inactive: all other assays above

COP(=O)(O)OC
not listed: [12] | [13] | [14] | [15] | [16] | [17] | [18]
inactive: all other assays above

N#Cc1cc([N+](=O)[O-])ccc1N
not listed: [12] | [13] | [14] | [15] | [16] | [17] | [18]
inactive: all other assays above

COC(=O)C(F)(F)C(F)(F)OC(F)(C(F)(F)F)C(F)(F)OC(F)=C(F)F (stereo not drawn)
not listed: [12] | [13] | [14] | [15] | [16] | [17] | [18]
inactive: all other assays above

OCC(F)(F)OC(F)(F)C(F)(F)OC(F)(F)CO
not listed: [12] | [13] | [14] | [15] | [16] | [17] | [18]
inactive: all other assays above

COP(N)(=S)OC
not listed: [12] | [13] | [14] | [15] | [16] | [17] | [18]
inactive: all other assays above

CC(Cl)CN(C)C (stereo not drawn)
not listed: [12] | [13] | [14] | [15] | [16] | [17] | [18]
inactive: all other assays above

O=P(Oc1ccccc1)(Oc1ccccc1)Oc1ccccc1
inactive: [12]

CCOP(=S)(NC(C)C)Oc1ccccc1C(=O)OC(C)C (stereo not drawn)
active: [2] 14.2 µM | [4] 14.3 µM | [9] 28.7 µM | [11] 20 µM
inactive: [1] | [3] | [5] | [6] | [7] | [8] | [10]

O=c1ssc(Cl)c1Cl
active: [1] 6.76 µM | [2] 3.62 µM | [3] 6.31 µM | [4] 6.42 µM | [5] 4.51 µM | [6] 8.17 µM | [7] 7.5 µM | [8] 9.69 µM | [9] 6.3 µM | [10] 6.24 µM | [11] 6.44 µM

c1cc2c3c(cccc3c1)CC2
inactive: [13] | [12]

O=S(=O)(F)C(F)(F)C(F)(F)C(F)(F)C(F)(F)C(F)(F)C(F)(F)C(F)(F)C(F)(F)F
not listed: [12] | [13] | [14] | [15] | [16] | [17] | [18]
inactive: all other assays above

CCOP(=S)(OCC)SCSc1ccc(Cl)cc1
active: [2] 20 µM | [10] 3.97 µM
inactive: [1] | [3] | [4] | [5] | [6] | [7] | [8] | [9] | [11]

O=P(OCC(Br)CBr)(OCC(Br)CBr)OCC(Br)CBr (stereo not drawn)
inactive: [1] | [7] | [8] | [10]
active: [2] 16.9 µM | [3] 23.9 µM | [4] 17.4 µM | [5] 17.4 µM | [6] 33.6 µM | [9] 27.7 µM | [11] 27.7 µM

CCOP(=S)(OCC)SCS(=O)(=O)CC
not listed: [12] | [13] | [14] | [15] | [16] | [17] | [18]
inactive: all other assays above

Cc1ccc2c(c1N)C(=O)c1ccccc1C2=O
inactive: [1] | [2] | [3] | [5] | [7] | [10] | [11]
active: [4] 0.144 µM | [6] 20 µM | [8] 1.43 µM | [9] 20 µM

O=P1(N(CCCl)CCCl)NCCCO1 (stereo not drawn)
inactive: [14] | [15] | [16] | [17]

Nc1ccc([N+](=O)[O-])cc1Cl
not listed: [12] | [13] | [14] | [15] | [16] | [17] | [18]
inactive: all other assays above

O=S1(=O)OCC2C(CO1)C1(Cl)C(Cl)=C(Cl)C2(Cl)C1(Cl)Cl (stereo not drawn)
inactive: [7] | [8] | [10]
active: [1] 32.9 µM | [2] 1.55 µM | [3] 25.9 µM | [4] 33 µM | [5] 16.1 µM | [6] 31 µM | [9] 28.3 µM | [11] 20 µM

CCC1(c2ccccc2)C(=O)N=C(O)NC1=O (stereo not drawn)
inactive: [15] | [16] | [17] | [18]

ClC(Cl)=C(c1ccc(Cl)cc1)c1ccccc1Cl
active: [1] 37.2 µM | [2] 29.6 µM | [3] 34.4 µM | [4] 30 µM | [5] 27.3 µM | [6] 31.1 µM | [7] 4.93 µM | [8] 7.34 µM | [9] 32.2 µM | [10] 5.45 µM | [11] 31.4 µM

N#Cc1c(-c2ccc(Cl)cc2)[nH]c(C(F)(F)F)c1Br
active: [1] 2.33 µM | [2] 0.309 µM | [3] 2.37 µM | [4] 0.556 µM | [5] 1.14 µM | [6] 10.8 µM | [7] 0.899 µM | [8] 0.63 µM | [9] 1.63 µM | [10] 0.329 µM | [11] 10.1 µM

NC(=O)C(F)(F)C(F)(F)F
not listed: [12] | [13] | [14] | [15] | [16] | [17] | [18]
inactive: all other assays above

c1ccc2c(c1)sc1ccccc12
not listed: [12] | [13] | [14] | [15] | [16] | [17] | [18]
inactive: all other assays above
